For seven sequences, PBM binding z-score results are on record in the supplement of paper PMC6555819.

Common to all, as to test: PBM binding z-score (relative to random genomic background probes); higher = stronger binding; sequences stand for … in GC…GCGATTGACAGCGTAGAATGAAGG
Assay [1] has as its system FXR:RXRa (NR concentration 270 nM, RXRa partner concentration 90 nM). In outline: (§1)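 On custom Agilent 4×180K arrays, double-stranded probes with 34-nt variable regions carried direct-repeat seeds, single-nucleotide variants, half-site ablations or random human genomic background. Ligand-free nuclear receptor dimers were applied for 1 h, and binding was read with antibodies against each partner (one per run). Binding z-scores come from regression-normalized fluorescence, with the random background probes as reference.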

Assay [2] deals with LXRa:RXRa (NR concentration 270 nM, RXRa partner concentration 90 nM). The method in brief: as §1
Assay [3] deals with LXRa homodimer (NR concentration 270 nM). In outline: as §1
Assay [4] relates to LXRb:RXRa (NR concentration 270 nM, RXRa partner concentration 90 nM). The method in brief: as §1
The test system of assay [5] is LXRb homodimer (NR concentration 270 nM). In outline:
as §1

Assay [6] relates to PPARa:RXRa (NR concentration 270 nM, RXRa partner concentration 90 nM). In outline:
as §1

Assay [7] has as its system PPARg:RXRa (NR concentration 180 nM, RXRa partner concentration 90 nM). The method in brief:
as §1

For assay [8], the system named is PPARg:RXRa 270nM:90nM, anti-RXR (NR concentration 270 nM, RXRa partner concentration 90 nM). The method in brief:
as §1

In assay [9] the test system is PPARg:RXRa 30nM:10nM, anti-RXR (NR concentration 30 nM, RXRa partner concentration 10 nM). The method in brief: as §1
Assay [10] deals with PPARg:RXRa 90nM:30nM, anti-RXR (NR concentration 90 nM, RXRa partner concentration 30 nM). The method in brief: as §1
Assay [11] deals with PPARg:RXRa DBDmut IVT, anti-RXR (DBD mutation: RXRa K156A/R161A, NR concentration 270 nM, RXRa partner concentration 90 nM). The method in brief:
as §1

For assay [12], the system named is PPARg:RXRa IVT, anti-PPARg (NR concentration 270 nM, RXRa partner concentration 90 nM). In outline:
as §1

The subject of assay [13] is PPARg DBDmut:RXRa IVT, anti-PPARg (DBD mutation: PPARg1 K132A/R137A, NR concentration 270 nM, RXRa partner concentration 90 nM). In outline:
as §1

The subject of assay [14] is PPARg DBDmut IVT, anti-PPARg (DBD mutation: PPARg1 K132A/R137A, NR concentration 270 nM). The method in brief: as §1
Assay [15] deals with PPARg homodimer (NR concentration 180 nM). The method in brief:
as §1

Assay [16] deals with PXR:RXRa (NR concentration 270 nM, RXRa partner concentration 90 nM). In outline:
as §1

The test system of assay [17] is PXR homodimer (NR concentration 270 nM). In outline: as §1
In assay [18] the test system is RARa:RXR (NR concentration 270 nM, RXRa partner concentration 90 nM). The method in brief: as §1
For assay [19], the system named is RARa homodimer (NR concentration 270 nM). The method in brief: as §1
For assay [20], the system named is RARb:RXRa (NR concentration 270 nM, RXRa partner concentration 90 nM). In outline: as §1

As for TCTTGTAGAGCAAAGGTTAAGAAAGCCGAAGCCT, the PBM binding z-score in assay [1] is 0.884; in [2], 1.23; in assay [3], -0.186; in [4], 1.4; in assay [5], -0.852; in assay [6] it was 4.91. Also, the PBM binding z-score was 8.91 in [7]; 8.58 in [8]; 8.43 in assay [9]; 8.68 in [10]; 2.94 in [11]; 4.15 in assay [12]. In addition, the PBM binding z-score in [13] was 0.281; in assay [14] it was -0.0845; in assay [15] it was 0.283; in assay [16] it was 1.49; in assay [17], -0.688; in assay [18], 2.16. Besides, the figures for the PBM binding z-score in assay [19] and in assay [20] were -0.59 and 1.62, respectively.
Take CCTCGGAGGACAGACGGTCAGAGCTGTCCGCTTT: the PBM binding z-score in assay [1] was -0.245; in assay [2], -0.454; in assay [3], -0.415; in assay [4], -1.1; in assay [5] it was -0.8; in assay [6], -0.791. Also, the PBM binding z-score in assay [7] was -0.705; in assay [8], -1.01; in [9], -1.36; in assay [10], -0.797; in [11], -0.634; in assay [12] it was -0.745. Besides, the PBM binding z-score is -1.14 in assay [13]; -1.66 in assay [14]; -0.576 in [15]; -0.726 in [16]; -0.42 in assay [17]; -0.842 in assay [18]. Moreover, the values for the PBM binding z-score in assay [19] and in assay [20] were -0.616 and 1.23, respectively.
In the case of ATCGAAAGGTCGAAGGTGAGTGTACCCACCCGAA, the PBM binding z-score in [1] was 4.5; in [2] it was 3.39; in assay [3], 0.164; in assay [4], 2.8; in assay [5] it was 0.755; in assay [6], 4.8. Besides, the PBM binding z-score was 4.86 in assay [7]; 4.69 in assay [8]; 2.15 in assay [9]; 3.8 in assay [10]; -0.0432 in assay [11]; 2.32 in assay [12]. Also, the PBM binding z-score in assay [13] was found to be 1.7; in assay [14], 0.661; in [15], 1.79; in assay [16] it was 3.07; in [17], 0.136; in assay [18], 4.01. For the same sequence, the PBM binding z-score is -0.116 in [19] and 3.86 in assay [20].
Turning to ACTATTTGGTCAGCTGAGGTCACACACAATTCGG, the PBM binding z-score stood at 3.54 in [1]; 3.48 in assay [2]; 2.98 in [3]; 3.81 in assay [4]; 1.88 in [5]; 3.9 in assay [6]. Moreover, the PBM binding z-score in assay [7] amounted to 1.86; in assay [8] it was 2.4; in [9] it was 0.852; in assay [10], 1.66; in assay [11], 1.59; in [12], 2.69. Also, the PBM binding z-score in assay [13] is 1.5; in assay [14], 1.46; in [15], 2.9; in [16], 5.26; in assay [17], 1.97; in assay [18], 4.3. For the same sequence, the PBM binding z-score in assay [19] was determined as 1.66; in [20] it was 3.65.
In the case of CCTAGTTGGTCAAGGTCACACGCGCTATAGGTAC, the PBM binding z-score in assay [1] was found to be 4.49; in [2] it was 3.9; in assay [3] it was 2.29; in assay [4], 3.34; in assay [5], 0.902; in assay [6], 4.29. The PBM binding z-score in assay [7] came out at 3.54; in assay [8] it was 3.95; in [9], 1.23; in assay [10] it was 3.1; in assay [11], 2.5; in assay [12] it was 3.82. In addition, the PBM binding z-score in [13] came to 0.145; in assay [14], 0.325; in [15], 2.68; in assay [16], 4.09; in [17], 2.6; in assay [18], 4.13. Besides, the values for the PBM binding z-score in assay [19] and in assay [20] were 1.78 and 4.39, respectively.
Consider TCATATAGGTAAAGGCTAGGTGAAAGTCCGATCT, for which the PBM binding z-score in assay [1] is 1.01; in assay [2], 0.707; in assay [3], -0.194; in assay [4], 0.441; in [5], -0.41; in [6] it was 1.71. The PBM binding z-score came out at 1.18 in assay [7]; 2.39 in assay [8]; 3.57 in assay [9]; 2.98 in assay [10]; 3.97 in assay [11]; 3.25 in assay [12]. Also, the PBM binding z-score in assay [13] amounted to 0.56; in assay [14], 1.28; in assay [15], 0.619; in assay [16], 0.508; in assay [17] it was 0.058; in assay [18], 1.09. Also, the PBM binding z-score came out at 1.15 in assay [19] and 0.844 in assay [20].
TCTAGCAGGCCAGAGGTTCACTCAAGAGGTACGG: the PBM binding z-score in [1] is -0.592; in assay [2] it was -0.361; in [3] it was -0.519; in [4], -0.224; in assay [5], -1.44; in assay [6], 0.888. For the same sequence, the PBM binding z-score in [7] was 1.43; in assay [8] it was 2.96; in [9], 2.15; in assay [10], 2.98; in assay [11], 0.614; in [12], -0.232. Further, the PBM binding z-score is -1.08 in assay [13]; -0.88 in assay [14]; -0.59 in [15]; 0.274 in assay [16]; -0.691 in assay [17]; 0.324 in assay [18]. The PBM binding z-score in [19] was -0.904; in assay [20], 0.468.
